Structures can show the parent of a compound that is named as a salt.
tested on: replication-induced senescent mouse newborn dermal fibroblasts (NBF); assay: relative cell viability of senescent cells (fraction); higher = less killing of senescent cells; conditions: 1 µM; 3 days
Protocol: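 Replication-induced senescent newborn mouse skin fibroblasts (NBFs) in 24-well plates were treated with a Selleck FDA-approved drug library at 1 µM for 3 days.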

SMILES | relative cell viability
NC(=O)C1CCCc2c1[nH]c1ccc(Cl)cc21 (stereo not given) [Selisistat (EX 527)] | 0.498
Nc1nc2c(ncn2COCCO)c(=O)[nH]1 [Aciclovir] | 1.06
CN(C)CCOC(c1ccccc1)c1ccccc1 [Diphenhydramine HCl] | 1.14
O=C(Nc1cccc2c(=O)cc(-c3nnn[nH]3)oc12)c1ccc(OCCCCc2ccccc2)cc1 [Pranlukast] | 1.01
C[C@H]1[C@H](NC(=O)/C(=N\OC(C)(C)C(=O)O)c2csc(N)n2)C(=O)N1S(=O)(=O)O [Aztreonam] | 1.06
CC(C)Cc1ccc(C(C)C(=O)O)cc1 (stereo not given) [Ibuprofen] | 0.765
CNC(=O)c1ccccc1Sc1ccc2c(/C=C/c3ccccn3)n[nH]c2c1 [Axitinib] | 0.908
Cc1ccc(NC(=O)c2ccc(CN3CCN(C)CC3)cc2)cc1Nc1nccc(-c2cccnc2)n1 [Imatinib (STI571)] | 1.12
C=C1/C(=C\C=C2/CCC[C@]3(C)[C@@H]([C@H](C)CCCC(C)C)CC[C@@H]23)C[C@@H](O)C[C@@H]1O [Alfacalcidol] | 0.249
Oc1ccc(/C=C/c2cc(O)cc(O)c2)cc1 [Resveratrol] | 1.02
COc1ccc2cc([C@H](C)C(=O)O)ccc2c1 [Naproxen Sodium] | 0.686
O=NN(CCCl)C(=O)NC1CCCCC1 [Lomustine] | 1.02
O=C(O)c1cc(/N=N/c2ccc(S(=O)(=O)Nc3ccccn3)cc2)ccc1O [Sulfasalazine] | 1.3
CC(C)C[C@H](NC(=O)[C@@H](NC(=O)c1cccc(-c2ccccc2)n1)[C@@H](C)O)B(O)O | 1.1
CCCCC1C(=O)N(c2ccccc2)N(c2ccccc2)C1=O [Phenylbutazone] | 0.899
O=C(CCCCCCC(=O)Nc1ccccc1)NO [Vorinostat (SAHA, MK0683)] | 0.75
CC/C(=C(/CC)c1ccc(O)cc1)c1ccc(O)cc1 [Diethylstilbestrol] | 1.06
C[C@]1(c2nc3c(C(N)=O)cccc3[nH]2)CCCN1 [Veliparib (ABT-888)] | 0.885
CC(C)c1nc(CN(C)C(=O)N[C@H](C(=O)N[C@@H](Cc2ccccc2)C[C@H](O)[C@H](Cc2ccccc2)NC(=O)OCc2cncs2)C(C)C)cs1 [Ritonavir] | 1.15
CC(C)Cn1cnc2c(N)nc3ccccc3c21 [Imiquimod] | 0.273

SMILES | relative cell viability
Nc1nc(=O)n([C@@H]2CS[C@H](CO)O2)cc1F [Emtricitabine] | 1.04
COc1ccc(/C=C/C(=O)Nc2ccccc2C(=O)O)cc1OC [Tranilast] | 1
C[C@@H]1[C@H](O)[C@@H](C)/C=C/C=C/C=C/C=C/C=C/C=C/C=C/[C@H](O[C@@H]2O[C@H](C)[C@@H](O)[C@H](N)[C@@H]2O)C[C@@H]2O[C@](O)(C[C@@H](O)C[C@@H](O)[C@H](O)CC[C@@H](O)C[C@@H](O)CC(=O)O[C@H]1C)C[C@H](O)[C@H]2C(=O)O [Amphotericin B] | 0.766
Oc1c(Cl)cc(Cl)c2cccnc12 [Chloroxine] | 0.982
CNC(=O)c1cc(Oc2ccc(NC(=O)Nc3ccc(Cl)c(C(F)(F)F)c3)c(F)c2)ccn1 [Regorafenib (BAY 73-4506)] | 0.958
COc1ccccc1OCC(O)CO (stereo not given) [Guaifenesin] | 1.12
CCCSc1ccc2[nH]c(NC(=O)OC)nc2c1 [Albendazole] | 1.08
C[C@H](N[C@@H](CCc1ccccc1)C(=O)O)C(=O)N1CCC[C@H]1C(=O)O [Enalaprilat Dihydrate] | 0.862
CS(=O)(=O)c1ccc(C(=O)Nc2ccc(Cl)c(-c3ccccn3)c2)c(Cl)c1 [Vismodegib (GDC-0449)] | 0.521
C[C@H]1C[C@H]2[C@@H]3CCC4=CC(=O)C=C[C@]4(C)[C@H]3C(=O)C[C@]2(C)[C@@]1(O)C(=O)CO [Meprednisone] | 1.09
CC(=O)Nc1ccc(O)cc1 [Acetaminophen] | 0.803
COc1cnc(NS(=O)(=O)c2ccc(N)cc2)nc1 [Sulfameter] | 0.763
COc1cc2ncnc(Nc3ccc(F)c(Cl)c3)c2cc1OCCCN1CCOCC1 [Gefitinib (ZD1839)] | 1.01
Cc1cn(-c2cc(NC(=O)c3ccc(C)c(Nc4nccc(-c5cccnc5)n4)c3)cc(C(F)(F)F)c2)cn1 [Nilotinib (AMN-107)] | 0.044
COC(=O)c1ccc2c(C(=Nc3ccc(N(C)C(=O)CN4CCN(C)CC4)cc3)c3ccccc3)c(O)[nH]c2c1 [Nintedanib (BIBF 1120)] | 1.01
CO/N=C(\C(=O)N[C@@H]1C(=O)N2C(C(=O)OCOC(=O)C(C)(C)C)=C(/C=C\c3scnc3C)CS[C@H]12)c1csc(N)n1 [Cefditoren Pivoxil] | 0.949
CC[C@H]1OC(=O)[C@H](C)[C@@H](O[C@H]2C[C@@](C)(OC)[C@@H](O)[C@H](C)O2)[C@H](C)[C@@H](O[C@@H]2O[C@H](C)C[C@H](N(C)C)[C@H]2O)[C@](C)(O)C[C@@H](C)CN(C)[C@H](C)[C@@H](O)[C@]1(C)O [Azithromycin] | 0.879
CC(C(=O)O)c1ccc(-c2ccccc2)c(F)c1 (stereo not given) [Flurbiprofen] | 1.04
Clc1ccc(Nc2nnc(Cc3ccncc3)c3ccccc23)cc1 [Vatalanib (PTK787) 2HCl] | 0.741
COc1ccc2[nH]cc(CCNC(C)=O)c2c1 [Melatonin] | 1.05

— the supplement of paper PMC7184167
